# Results taken from PubChem BioAssay AID1211 (NMMLSC, 2008).
# A number with no mark means an inactive call. Active and inactive are the calls of the source. No rule for the calls is given here.
# Molecular target: Estrogen receptor (Homo sapiens) (UniProt P03372)
# Assay: displacement of fluorescent estrogen from ERalpha – cell-based, Cos7 ERalpha-GFP, flow cytometry, primary screen (AID 1211);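 also: 0% = DMSO vehicle wells and 100% = no E2-Alexa633 signal left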
# Conditions: fluorescent ligand competition, at 10 µM, hits give high values
# Sequence of Estrogen receptor (Homo sapiens) (P03372 whole entry, looked up): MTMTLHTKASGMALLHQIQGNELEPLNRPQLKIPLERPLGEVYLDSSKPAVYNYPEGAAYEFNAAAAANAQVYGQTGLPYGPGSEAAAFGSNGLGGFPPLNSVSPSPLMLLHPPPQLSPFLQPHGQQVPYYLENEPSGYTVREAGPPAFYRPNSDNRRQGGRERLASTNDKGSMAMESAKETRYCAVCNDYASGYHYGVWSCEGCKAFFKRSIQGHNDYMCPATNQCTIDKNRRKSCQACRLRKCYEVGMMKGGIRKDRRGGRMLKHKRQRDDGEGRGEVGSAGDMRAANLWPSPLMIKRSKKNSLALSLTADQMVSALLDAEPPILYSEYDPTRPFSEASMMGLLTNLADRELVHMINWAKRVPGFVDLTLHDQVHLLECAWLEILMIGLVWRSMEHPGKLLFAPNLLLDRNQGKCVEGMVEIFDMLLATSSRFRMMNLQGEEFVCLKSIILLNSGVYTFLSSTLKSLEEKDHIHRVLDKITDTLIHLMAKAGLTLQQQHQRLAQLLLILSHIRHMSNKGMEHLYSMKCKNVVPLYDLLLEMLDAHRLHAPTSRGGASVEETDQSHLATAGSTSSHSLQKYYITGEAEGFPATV
row,Compound,inhibition of ligand binding
1,COc1ccc(C2CC(c3ccccc3)=NN2C(=O)CSc2nccc(=O)[nH]2)cc1 (stereo not drawn),20%
2,CC(=O)Oc1ccc2c(c1)CCC1C2C(O)CC2(C)C(=O)CCC12 (stereo not drawn),15%
3,Cc1ccc(NC(=O)CSc2nnnn2-c2ccc3c(c2)OCO3)cc1C,33%
4,CCOc1cc2c(c([N+](=O)[O-])c1)NC(c1ccccc1)C1CC=CC21 (stereo not drawn),12%
5,COC(=O)c1ccc(OCc2c(C)noc2C)cc1,22%
6,CC1(C)Cc2[nH]c3ccccc3c2C(C)(C)N1,6%
7,CCOC(=O)c1ccc2c(c1)C1C=CCC1C(C(=O)O)N2 (stereo not drawn),51%
8,COc1ccc2c(c1)c1c3n2CCNC3CCC1 (stereo not drawn),25%
9,Cc1nc2ccccc2n1-c1cc(C(C)(C)C)c(O)c(C(C)(C)C)c1,9%
10,Nc1nc(N)c2sc3nc4c(cc3c2n1)CCC4,17%
11,COc1cc([N+](=O)[O-])cc2c1NC(c1ccccc1Cl)C1CC=CC21 (stereo not drawn),0%
12,COc1cccc(-c2cc(C(=O)Nc3cc(C)nn3-c3ccccc3)no2)c1,30%
13,CC(C)C1CC(CCNCc2ccc3c(c2)OCO3)(c2ccccc2)CCO1 (stereo not drawn),26%
14,CC(=O)c1ccc2c(c1)C1C=CCC1C(c1ccncc1)N2 (stereo not drawn),9%
15,Cc1nn(-c2ccc(Cl)cc2)c2sc(C(=O)N3CCN(c4ccccn4)CC3)cc12,50%
16,O=C(O)c1ccc2c(c1)[C@@H]1C=CC[C@@H]1[C@H](c1ccccn1)N2,81% (active)
17,CCCc1cc(=O)oc2c(C)c(OC3CCCCC3=O)ccc12 (stereo not drawn),0%
18,CC(=O)N1c2ccc3ccccc3c2C2C=CCC2C1c1ccc(Br)cc1 (stereo not drawn),48%
19,O=c1oc2c(CN3CCCC3)c(O)ccc2c2c1CCC2,0%

row,Compound,inhibition of ligand binding
1,CC(=O)c1ccc(N2Cc3ccccc3C2)cc1,8%
2,Cc1cc(C)c2c(c1)[C@@H]1C=CC[C@@H]1[C@H](c1ccc(S(=O)(=O)N3CCOCC3)cc1)N2,66% (active)
3,O=C1CC(c2ccncc2)c2cc3c(cc2N1)OCCO3 (stereo not drawn),0%
4,Oc1ccc2c(c1)c1c3n2CCNC3CCC1 (stereo not drawn),0%
5,COc1cc([N+](=O)[O-])cc2c1NC(c1ccc(Cl)cc1)C1CC=CC21 (stereo not drawn),46%
6,C=CCn1c(COc2ccccc2F)nnc1SCC(=O)NC(=O)NCc1ccco1,11%
7,O=C(CSc1nnc(-c2ccc(O)cc2)n1Cc1ccccc1)NNC(=O)c1ccc(Br)cc1,48%
8,c1coc(C2Nc3ccccc3C3OCCC23)c1 (stereo not drawn),41%
9,COCCCn1c(Cc2csc(Nc3cccc(Cl)c3)n2)nnc1SCC(=O)OC1CCCCC1,37%
10,CC(C)CN(Cc1c(O)ccc2c3c(c(=O)oc12)CCC3)CC(C)C,6%
11,CCCCc1cc2c(=O)c(-c3ccccn3)coc2cc1O,1%
12,CC(=O)NC12CC3CC(C1)CC(C(=O)OCC(=O)Nc1ncc(Cl)c(C)c1Cl)(C3)C2,21%
13,CCOc1cc2c(c([N+](=O)[O-])c1)NC(c1ccc(Cl)cc1)C1CC=CC21 (stereo not drawn),0%
14,COc1cc(C2C3C(C)N(C)C(=O)N(C)C3N(C)C(=O)N2C)ccc1O (stereo not drawn),0%
15,CCC(Oc1ccc2c3c(c(=O)oc2c1C)CCC3)C(=O)OC (stereo not drawn),15%
16,COc1ccc(CCn2c(SCC(=O)Nc3cc(C)on3)nc3ccsc3c2=O)cc1OC,33%
17,Cc1oc2ccc(OCC#N)cc2c1C(=O)OC(C)C,0%
18,Nc1ccc2nc3n(c(=O)c2c1)CCC3,34%
19,CCCCCCc1cc2c3c(c(=O)oc2cc1OCC(N)=O)CCC3,3%
